# Screens (PubChem BioAssay)
# MLLE-PAM2 inh: inhibitors of microRNA-mediated deadenylation, human PABP1 MLLE binding; GST-MLLE / FITC-PAM2 fluorescence polarization; hit rate 0.36% among 360,000; inhibition, % at 20 µM; in the data active = inhibition above about 35%, passing the limit was not always enough;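 also: plate controls were DMSO wells with GST-MLLE for no effect and wells lacking GST-MLLE protein for full effect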
# PABP FP inh: PABP-poly(A) binding inhibition | P11940 | PABP-poly(A) RNA binding, fluorescence polarization | inhibition, % at 35 µM | hit rate 1% among 290,000;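 also: calls also rest on retests at 20 µM and on dose response follow-up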
# CRFBP-R2 block: CRF-BP/CRF-R2 complex antagonism; AID 588475; hit rate 0.59% among 350,000; inhibition, % at 11.8 µM; HEK293 CRF-R2/CRF-BP, CRF-induced calcium fluorescence;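 active = inhibition of the ligand-induced calcium signal above about 50% at the single tested concentration, limit read from the data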
# eIF4H inh: inhibitors of RNA binding by human eIF4H | inhibition, % at 35 µM | Q15056 | eIF4H fluorescence polarization binding assay | hit rate 0.94% among 290,000 | AID 2012;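 also: calls also rest on retests at 20 µM and on dose response follow-up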
# PHOSPHO1 block: inhibitors of human PHOSPHO1 phosphatase; recombinant PHOSPHO1, absorbance phosphatase assay; inhibition, % at 13.3 µM; hit rate 1.1% among 290,000; AID 1565; in the data active = inhibition above about 60%
# Target sequence (Q8TCT1 whole entry, looked up): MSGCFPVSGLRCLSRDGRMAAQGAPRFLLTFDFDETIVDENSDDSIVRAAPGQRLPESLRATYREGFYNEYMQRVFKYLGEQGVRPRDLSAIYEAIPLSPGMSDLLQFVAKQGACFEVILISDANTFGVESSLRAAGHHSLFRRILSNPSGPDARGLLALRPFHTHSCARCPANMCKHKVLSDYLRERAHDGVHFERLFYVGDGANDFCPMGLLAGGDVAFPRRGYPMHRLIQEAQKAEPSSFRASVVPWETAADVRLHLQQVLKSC
# * hit, by the source's call; ? = inconclusive; . = not tested or not shown; + = active, no number. Compounds with a hit are over-represented: about 2.6% of the library has one in this group of screens. Unless noted, no rule for the calls is given here.
SMILES,MLLE-PAM2 inh,PABP FP inh,CRFBP-R2 block,eIF4H inh,PHOSPHO1 block
CC(=O)c1c(C)[nH]c(C(=O)COC(=O)c2ccc3c(=O)n4c(nc3c2)CCC4)c1C,8,-2,17,2,1
CCOC(=O)C(Cc1ccc(OC)c([N+](=O)[O-])c1)NC(=O)CCC(=O)Nc1ccc(OC)cc1 (centres undefined),2,-12,-10,-2,45
CC1CCc2c(sc(NC(=O)CCC(=O)O)c2C(=O)NC2CC2)C1 (centres undefined),40*,9,-11,-8,-50
CCOC(=O)c1nn(-c2ccc(OC)cc2)c(=O)c2c(N)scc12,11,4,7,-6,22
COc1ccc2cc(CN(CCc3ccccc3)Cc3nnnn3Cc3ccco3)c(=O)[nH]c2c1,-15,37*,-9,55*,0
O=C(NCc1cccnc1)c1cccc(S(=O)(=O)NCc2ccccc2)c1,13,.,1,.,.
CN1CCN(NC(=S)NC2CCCCC2)CC1,-12,0.9*,-9,87*,12
CC1(C(=O)NCc2cccs2)Cc2c(-c3ccc(C(N)=O)cc3)ccnc2O1 (centres undefined),-11,.,.,.,.
O=C1NC(=Nc2ccccc2Cl)S/C1=C\c1cccc([N+](=O)[O-])c1O,-74,-1,53*,10,.
C=CCn1c(COc2ccc(Cl)cc2)nnc1SCc1ccc(C#N)cc1,-108,0,37,-3,88*
CC1=C(C(=O)OC(C)C)C(c2cccs2)N2C(=O)CCSC2=N1 (centres undefined),15,2,-16,-6,0
Cc1ccc2cc(C(c3nnnn3Cc3ccccc3)N3CCN(c4ccccc4)CC3)c(=O)[nH]c2c1 (centres undefined),16,16,5,11,-44
CC(=O)N1c2ccccc2S(=O)(=O)c2c1ccc1ccccc21,12,.,1,.,.
Cc1cc(C)nc(SCc2nnc(SCc3ccc([N+](=O)[O-])cc3)n2Cc2ccco2)n1,-20,-14,79*,-7,-43
CC(C)(C)c1ccc(S(=O)(=O)NC(=O)C2(C)CCN2C(=O)Cc2ccc(-c3ccccc3)cc2)cc1 (centres undefined),0,.,.,.,.
CCN(CC)CCOC(=O)CCc1cccc2ccccc12,3,-3,-14,2,-20
CC(C)(C)c1ccc(C(=O)Nc2ccc(S(N)(=O)=O)cc2)cc1,7,15*,-6,62*,-27
COc1cc(/C=C2\S/C(=N/S(=O)(=O)Cc3ccccc3)NC2=O)c([N+](=O)[O-])cc1OC,23,24,1,1,2
Fc1ccc(Nc2nnc(-c3ccncc3)s2)cc1Cl,11,.,.,.,.
O=[N+]([O-])c1cnc2ccccc2c1,10,6,-4,4,1
OC(c1ccccc1)(c1nc(/C=C/c2ccc(C(F)(F)F)cc2)cs1)C(F)(F)F (centres undefined),15,.,.,.,.
O=c1c(-c2ccccc2)n[nH]c2ccccc12,-6,-3,-19,-5,3
CCOC(=O)c1sc(NC(=O)C(CC)Sc2nnc3c4ccccc4n(C(C)C)c3n2)nc1C (centres undefined),8,-4,-37,-3,68*
Oc1ccc(-c2onc(C(F)(F)F)c2-c2cscn2)c(O)c1,5,-9,22,-5,7
C=CCn1c(-c2cccc(Cl)c2)n[nH]c1=S,-9,-2,-4,1,98*
SMILES,MLLE-PAM2 inh,PABP FP inh,CRFBP-R2 block,eIF4H inh,PHOSPHO1 block
CCOc1ccccc1N(CC(=O)Nc1ccccc1Br)S(=O)(=O)c1ccccc1,12,.,0,.,.
Cc1cc(NO)nc(-c2ccc(Br)cc2)n1,-24,4,0,-6,96*
C=CCn1c(COc2ccc(Cl)cc2)nnc1SCC(=O)NCC(=O)OCC,-106,2,10,-2,100*
COc1ccc2c(c1)c(=O)oc1cc(OCC(=O)NC3CCCCC3)ccc12,-13,18,-10,91*,18
COc1ccc(Br)cc1C1CC(=O)N2CN(C)CSC2=C1C#N (centres undefined),-20,-2,-53,10,48
CC(C)C(NC(=O)C(C)N1C(=O)c2ccccc2C1=O)c1ccccc1 (centres undefined),5,5,0,-8,33
O=C(NC(=S)Nc1ccc2oc(=O)ccc2c1)c1ccco1,43*,-4,14,-10,13
Cc1[nH]n(C(C)(C)C)c(=O)c1Sc1ccc(Cl)cc1,37,5,13,-7,74*
Cc1ccc2c(c1)C(N1CCCC1=O)CC(c1ccco1)N2 (centres undefined),31,7,5,11,76*
O=C(NC(NC(=S)Nc1c(Cl)cc(Cl)cc1Cl)C(Cl)(Cl)Cl)OCc1ccccc1 (centres undefined),39*,2,-110,-13,0
CS(=O)(=O)N1CCN(C(=O)C(Sc2ccccc2)c2ccccc2)CC1 (centres undefined),43*,6,2,-7,-36
COc1cccc(CNC(=O)CCNC(=O)c2ccccc2OC)c1,-13,-9,-2,-5,33
Cc1ccc(C(=O)N2CCn3c(C)ccc3C2C)cc1 (centres undefined),-23,+,1,64*,-15
COc1cccc(-n2nc(C#N)c(Cl)cc2=O)c1,-7,15,74*,-3,-12
O=C(Cn1nnc(-c2ccccc2)c1COc1ccc2ccccc2c1)NCC1CC1,-2,.,.,.,.
CCN(CC)c1ccc2cc(C(N)=O)c(=O)oc2c1,-47,2,-46,38,-20
O=C1c2cccc3cccc(c23)C(=O)N1/N=C/c1ccc(O)cc1O,-21,3,-1,-3,9
Cc1cnc(NC(=O)c2ccc(-c3nc4ccccc4s3)o2)s1,-34,8,-15,-2,105*
CCCCCCCCCCCC1N=C(N)NC(CCCO)=C1C(=O)OC (centres undefined),-8,.,-30,.,.
COC(=O)c1[nH]c2ccc(Br)cc2c1NC(=O)CN1CCN(C2CCCCC2)CC1,-112,51*,-12,-12,-63
COC(=O)Cn1c2ccc(C)cc2c2nc3ccccc3nc21,6,1,-15,-4,40
CC(=O)N1N=C(c2ccncc2)OC12CCCCC2,-6,-2,-2,-10,62*
CC1CC(C)(C)OC(C[N+]2(C)CCCCC2)O1 (centres undefined),-132,52*,-10,0.6*,-18
COc1ccc2[nH]c(=O)c(CN(C3CCCCC3)C(c3nnnn3Cc3ccco3)C(C)C)cc2c1 (centres undefined),-24,64*,-55,63*,37
O=C(C1=C(O)C(=O)N(CCN2CCOCC2)C1c1ccc(F)cc1)c1cc2ccccc2o1 (centres undefined),-2,6,9,7,44
SMILES,MLLE-PAM2 inh,PABP FP inh,CRFBP-R2 block,eIF4H inh,PHOSPHO1 block
CCOC(=O)c1c(N)sc2c1CCC(CC)C2 (centres undefined),18,-2,14,7,51
CCCCC(=O)Nc1nc(C)c(-c2csc(Nc3ccccc3OC)n2)s1,-14,4,-3,-12,94*
CCc1nc2c(OCC(=O)c3ccc(F)cc3)cccn2c1N(C)C(=O)C(C)C,0,.,.,.,.
CC(C)(C)c1ccc2c(c1)OC(C(=O)N/N=C\c1ccc(-c3cccc(C(=O)O)c3)o1)CO2 (centres undefined),2,68*,34,73*,4
CC(C)c1ccc(S(=O)(=O)Nc2ccc(-n3cnnn3)cc2)cc1,6,.,1,.,.
O=C(NCc1ccco1)c1ccc([N+](=O)[O-])o1,8,+,-2,89*,20
CN(c1ccc(OCC(=O)NC2CCC(O)CC2)cc1)S(=O)(=O)c1ccc(Cl)cc1 (centres undefined),12,.,6,.,.
CCc1cc(=O)oc2cc(OC(C)C(=O)N3CC[C@@]4(O)CCCC[C@H]4C3)ccc12 (some centres undefined),2,.,.,.,.
CCn1ccnc1CN(C)Cc1nc(-c2ccccc2)no1,1,10,12,0,60*
